Data reported in the supplement of paper PMC10849652.
About 7,900 targets were measured; listed, in parts, are those with a hit and a random draw of the rest. About 0.6% of all pairs of compound and target were hits. A number with no mark means an inactive call.

Key:
Assay in all cases: log2 fold change, soluble protein after heating vs DMSO (PISA); higher = thermal stabilisation; K562 cells, 10 uM, 30 min; active = over 0.2 and 3.5 SD of the protein, either way, in both replicates (recomputed)
saracatinib = compound: CN1CCN(CCOc2cc(OC3CCOCC3)c3c(Nc4c(Cl)ccc5c4OCO5)ncnc3c2)CC1 [saracatinib]
Method in brief: (§1)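 Soluble protein was defined as the supernatant after 21,000xg for 90 min. It came from K562 cells at 2×10^6 cells/mL given 10 μM compound for 30 min, heated in aliquots for 3 min across 48°C-58°C, pooled, and extracted in PBS with 0.5% NP-40 at 4°C, and was quantified by TMTpro 16plex LC-MS/MS with equalised channel sums. Thermal stability against control samples, from duplicates, is reported as log2 fold change.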

sotrastaurin = compound: CN1CCN(c2nc(C3=C(c4c[nH]c5ccccc45)C(=O)NC3=O)c3ccccc3n2)CC1 [sotrastaurin]
Method in brief: as §1

alvocidib = compound: CN1CC[C@H](c2c(O)cc(O)c3c(=O)cc(-c4ccccc4Cl)oc23)[C@H](O)C1 [alvocidib]
Method in brief: as §1

Tubastatin A = compound: CN1CCc2c(c3ccccc3n2Cc2ccc(C(=O)NO)cc2)C1 [Tubastatin A]
Method in brief: as §1

[1] = compound: CNC(=O)C1=CC=CC=C1NC2=NC(=NC=C2Cl)NC3=C(C=C(C=C3)N4CCOCC4)OC
Method in brief: as §1

rucaparib = compound: CNCc1ccc(-c2[nH]c3cc(F)cc4c3c2CCNC4=O)cc1 [rucaparib]
Method in brief: as §1

[2] = compound: CNc1nc(-c2ccc3c(N)n[nH]c3c2)cc(N2C[C@@H](C(=O)NC3CCCCC3)CC[C@H]2C)n1
Method in brief: as §1

encorafenib = compound: COC(=O)N[C@@H](C)CNc1nccc(-c2cn(C(C)C)nc2-c2cc(Cl)cc(NS(C)(=O)=O)c2F)n1 [encorafenib]
Method in brief: as §1

[3] = compound: COC1=CC=C(C=C1)CN2C=CC3=C2C=C(C=C3)C(=O)NO
Method in brief: as §1

filanesib = compound: CON(C)C(=O)N1N=C(c2cc(F)ccc2F)S[C@@]1(CCCN)c1ccccc1 [filanesib]
Method in brief: as §1

zotarolimus = compound: CO[C@H]1C[C@@H]2CC[C@@H](C)[C@@](O)(O2)C(=O)C(=O)N2CCCC[C@H]2C(=O)O[C@H]([C@H](C)C[C@@H]2CC[C@H](n3cnnn3)[C@H](OC)C2)CC(=O)[C@H](C)/C=C(\C)[C@@H](O)[C@@H](OC)C(=O)[C@H](C)C[C@H](C)/C=C/C=C/C=C/1C [zotarolimus]
Method in brief: as §1

idasanutlin = compound: COc1cc(C(=O)O)ccc1NC(=O)[C@@H]1N[C@@H](CC(C)(C)C)[C@](C#N)(c2ccc(Cl)cc2F)[C@H]1c1cccc(Cl)c1F [idasanutlin]
Method in brief: as §1

[4] = compound: COc1cc2nc(-c3cc(F)ccc3O)nc(N[C@@H]3CNC[C@H]3C(C)(C)O)c2cc1OC
Method in brief: as §1

lapatinib = compound: CS(=O)(=O)CCNCc1ccc(-c2ccc3ncnc(Nc4ccc(OCc5cccc(F)c5)c(Cl)c4)c3c2)o1 [lapatinib]
Method in brief: as §1

pictilisib = compound: CS(=O)(=O)N1CCN(Cc2cc3nc(-c4cccc5[nH]ncc45)nc(N4CCOCC4)c3s2)CC1 [pictilisib]
Method in brief: as §1

defactinib = compound: CNC(=O)c1ccc(Nc2ncc(C(F)(F)F)c(NCc3nccnc3N(C)S(C)(=O)=O)n2)cc1 [defactinib]
Method in brief: as §1

[5] = compound: COC(=O)[C@H](CCSC)NC(=O)C1=C(C=C(C=C1)NC[C@H](CS)N)C2=CC=CC=C2
Method in brief: as §1

alisertib = compound: COc1cc(Nc2ncc3c(n2)-c2ccc(Cl)cc2C(c2c(F)cccc2OC)=NC3)ccc1C(=O)O [alisertib]
Method in brief: as §1

gefitinib = compound: COc1cc2ncnc(Nc3ccc(F)c(Cl)c3)c2cc1OCCCN1CCOCC1 [gefitinib]
Method in brief: as §1

[6] = compound: COc1cccc2cc(-c3nc([C@H]4CC[C@H](C(=O)O)CC4)n4ncnc(N)c34)[nH]c12
Method in brief: as §1

Sequence of UniProt Q2TBE0 (Q2TBE0 whole entry, looked up): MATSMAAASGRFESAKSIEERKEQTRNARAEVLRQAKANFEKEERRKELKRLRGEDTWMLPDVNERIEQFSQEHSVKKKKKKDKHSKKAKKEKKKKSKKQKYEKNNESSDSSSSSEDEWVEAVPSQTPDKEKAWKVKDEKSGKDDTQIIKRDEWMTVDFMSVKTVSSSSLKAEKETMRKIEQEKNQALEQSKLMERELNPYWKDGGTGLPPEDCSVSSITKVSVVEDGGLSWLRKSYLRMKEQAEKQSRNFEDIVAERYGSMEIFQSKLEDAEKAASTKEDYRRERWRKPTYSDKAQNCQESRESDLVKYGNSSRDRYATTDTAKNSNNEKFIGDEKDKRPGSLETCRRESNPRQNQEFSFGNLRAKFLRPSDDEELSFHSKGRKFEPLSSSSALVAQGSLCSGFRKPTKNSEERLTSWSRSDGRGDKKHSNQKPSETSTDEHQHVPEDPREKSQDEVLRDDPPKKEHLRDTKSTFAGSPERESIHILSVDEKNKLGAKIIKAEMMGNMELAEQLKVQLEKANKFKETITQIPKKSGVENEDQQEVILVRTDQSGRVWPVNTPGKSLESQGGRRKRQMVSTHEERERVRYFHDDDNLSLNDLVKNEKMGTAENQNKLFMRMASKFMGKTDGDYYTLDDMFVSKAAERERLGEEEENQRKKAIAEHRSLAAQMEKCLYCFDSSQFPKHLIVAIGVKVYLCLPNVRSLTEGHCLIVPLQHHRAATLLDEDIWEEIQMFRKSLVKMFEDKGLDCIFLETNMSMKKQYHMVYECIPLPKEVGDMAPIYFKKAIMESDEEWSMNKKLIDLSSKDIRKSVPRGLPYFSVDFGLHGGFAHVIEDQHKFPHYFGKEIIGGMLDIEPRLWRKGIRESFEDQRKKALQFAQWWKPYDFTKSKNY
Sequence of UniProt Q04637 (Q04637 whole entry, looked up): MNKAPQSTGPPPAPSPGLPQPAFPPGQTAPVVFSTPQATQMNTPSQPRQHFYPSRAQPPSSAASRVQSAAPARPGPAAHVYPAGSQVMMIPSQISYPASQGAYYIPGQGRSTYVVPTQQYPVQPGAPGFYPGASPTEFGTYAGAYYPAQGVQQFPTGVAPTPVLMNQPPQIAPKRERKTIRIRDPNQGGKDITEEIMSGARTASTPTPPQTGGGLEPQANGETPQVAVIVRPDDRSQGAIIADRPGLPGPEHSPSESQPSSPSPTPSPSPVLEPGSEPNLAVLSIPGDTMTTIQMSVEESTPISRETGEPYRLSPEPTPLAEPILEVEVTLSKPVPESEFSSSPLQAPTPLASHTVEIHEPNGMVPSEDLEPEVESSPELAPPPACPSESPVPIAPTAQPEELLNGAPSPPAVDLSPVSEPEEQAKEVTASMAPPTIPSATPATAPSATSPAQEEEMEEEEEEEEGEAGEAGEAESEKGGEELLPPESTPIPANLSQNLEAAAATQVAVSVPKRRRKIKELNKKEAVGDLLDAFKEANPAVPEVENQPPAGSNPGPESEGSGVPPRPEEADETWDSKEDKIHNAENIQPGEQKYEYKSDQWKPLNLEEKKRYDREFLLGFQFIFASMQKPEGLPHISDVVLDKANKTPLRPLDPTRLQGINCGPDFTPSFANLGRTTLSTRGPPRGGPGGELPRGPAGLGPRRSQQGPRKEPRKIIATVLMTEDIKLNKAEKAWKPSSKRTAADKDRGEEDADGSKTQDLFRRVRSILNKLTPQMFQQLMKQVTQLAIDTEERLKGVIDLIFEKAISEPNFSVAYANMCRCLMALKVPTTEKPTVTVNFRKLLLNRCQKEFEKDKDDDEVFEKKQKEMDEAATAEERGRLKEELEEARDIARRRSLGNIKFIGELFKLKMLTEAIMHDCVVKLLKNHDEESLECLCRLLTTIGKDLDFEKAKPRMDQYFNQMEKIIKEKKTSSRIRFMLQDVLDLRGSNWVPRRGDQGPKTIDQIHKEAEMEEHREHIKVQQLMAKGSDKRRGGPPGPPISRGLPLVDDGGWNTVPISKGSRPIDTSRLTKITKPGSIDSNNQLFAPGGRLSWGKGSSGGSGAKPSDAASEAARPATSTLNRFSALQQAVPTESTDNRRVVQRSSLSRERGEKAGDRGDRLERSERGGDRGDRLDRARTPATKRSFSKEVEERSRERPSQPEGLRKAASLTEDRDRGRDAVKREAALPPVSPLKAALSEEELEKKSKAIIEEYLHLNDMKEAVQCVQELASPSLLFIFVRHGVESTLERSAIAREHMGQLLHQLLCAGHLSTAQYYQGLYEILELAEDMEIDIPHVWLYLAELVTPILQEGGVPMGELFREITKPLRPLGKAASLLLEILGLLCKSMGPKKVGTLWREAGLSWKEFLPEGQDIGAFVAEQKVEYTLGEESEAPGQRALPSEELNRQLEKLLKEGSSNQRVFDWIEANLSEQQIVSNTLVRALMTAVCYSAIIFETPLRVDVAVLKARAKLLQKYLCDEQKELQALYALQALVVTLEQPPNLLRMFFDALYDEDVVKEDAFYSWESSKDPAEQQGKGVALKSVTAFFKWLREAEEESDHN
Sequence of UniProt Q8NF50 (Q8NF50 whole entry, looked up): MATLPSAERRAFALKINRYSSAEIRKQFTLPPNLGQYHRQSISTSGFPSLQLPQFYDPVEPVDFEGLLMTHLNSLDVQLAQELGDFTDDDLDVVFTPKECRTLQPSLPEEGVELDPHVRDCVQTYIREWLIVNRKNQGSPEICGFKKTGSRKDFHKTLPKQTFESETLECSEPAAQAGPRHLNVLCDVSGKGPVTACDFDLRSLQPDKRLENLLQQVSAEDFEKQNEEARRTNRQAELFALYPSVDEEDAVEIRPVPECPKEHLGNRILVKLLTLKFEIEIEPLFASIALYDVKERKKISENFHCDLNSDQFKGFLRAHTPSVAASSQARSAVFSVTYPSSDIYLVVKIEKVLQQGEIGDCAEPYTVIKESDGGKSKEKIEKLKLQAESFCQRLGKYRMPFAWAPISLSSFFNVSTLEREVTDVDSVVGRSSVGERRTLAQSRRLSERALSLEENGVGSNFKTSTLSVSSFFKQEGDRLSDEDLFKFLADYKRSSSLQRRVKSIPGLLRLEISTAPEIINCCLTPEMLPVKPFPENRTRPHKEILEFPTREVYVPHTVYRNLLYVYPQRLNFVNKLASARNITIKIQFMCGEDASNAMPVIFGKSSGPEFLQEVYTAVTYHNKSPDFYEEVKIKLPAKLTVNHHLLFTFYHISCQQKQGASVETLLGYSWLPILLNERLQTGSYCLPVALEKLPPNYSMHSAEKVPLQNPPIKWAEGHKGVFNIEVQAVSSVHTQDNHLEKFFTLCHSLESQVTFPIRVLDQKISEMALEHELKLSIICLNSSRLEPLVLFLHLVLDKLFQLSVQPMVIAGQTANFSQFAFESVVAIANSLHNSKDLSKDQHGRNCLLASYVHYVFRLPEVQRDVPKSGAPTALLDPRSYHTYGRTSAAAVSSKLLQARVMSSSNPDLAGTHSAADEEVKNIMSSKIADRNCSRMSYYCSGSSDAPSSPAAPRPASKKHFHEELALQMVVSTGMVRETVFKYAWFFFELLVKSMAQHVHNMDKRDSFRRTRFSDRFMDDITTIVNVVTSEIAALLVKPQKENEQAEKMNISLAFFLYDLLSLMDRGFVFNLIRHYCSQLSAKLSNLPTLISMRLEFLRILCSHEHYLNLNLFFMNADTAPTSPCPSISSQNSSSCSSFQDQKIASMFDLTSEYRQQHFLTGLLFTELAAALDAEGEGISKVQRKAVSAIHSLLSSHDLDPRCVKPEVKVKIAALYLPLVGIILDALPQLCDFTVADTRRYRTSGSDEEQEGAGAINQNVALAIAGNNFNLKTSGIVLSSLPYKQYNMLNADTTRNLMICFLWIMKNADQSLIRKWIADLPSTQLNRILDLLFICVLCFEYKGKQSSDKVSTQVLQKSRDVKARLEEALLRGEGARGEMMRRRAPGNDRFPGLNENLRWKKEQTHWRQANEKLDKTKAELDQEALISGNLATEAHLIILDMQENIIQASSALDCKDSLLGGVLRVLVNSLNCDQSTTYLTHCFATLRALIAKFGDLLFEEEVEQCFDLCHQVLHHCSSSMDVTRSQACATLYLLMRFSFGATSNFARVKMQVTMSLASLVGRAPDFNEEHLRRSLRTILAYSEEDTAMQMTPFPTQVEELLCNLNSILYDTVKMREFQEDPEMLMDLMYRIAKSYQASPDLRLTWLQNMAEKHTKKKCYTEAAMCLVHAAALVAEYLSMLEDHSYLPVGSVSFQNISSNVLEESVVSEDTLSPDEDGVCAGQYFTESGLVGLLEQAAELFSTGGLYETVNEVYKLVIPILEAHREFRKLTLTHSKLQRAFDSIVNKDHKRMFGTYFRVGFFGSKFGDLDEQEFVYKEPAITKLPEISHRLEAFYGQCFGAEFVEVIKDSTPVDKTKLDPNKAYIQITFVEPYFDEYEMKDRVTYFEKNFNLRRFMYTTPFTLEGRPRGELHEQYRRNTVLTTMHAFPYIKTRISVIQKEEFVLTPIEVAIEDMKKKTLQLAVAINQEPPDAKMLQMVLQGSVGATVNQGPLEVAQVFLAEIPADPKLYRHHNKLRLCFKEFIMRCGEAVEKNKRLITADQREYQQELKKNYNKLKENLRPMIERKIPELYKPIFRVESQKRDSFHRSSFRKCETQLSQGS
Sequence of UniProt Q9BPY3 (Q9BPY3 whole entry, looked up): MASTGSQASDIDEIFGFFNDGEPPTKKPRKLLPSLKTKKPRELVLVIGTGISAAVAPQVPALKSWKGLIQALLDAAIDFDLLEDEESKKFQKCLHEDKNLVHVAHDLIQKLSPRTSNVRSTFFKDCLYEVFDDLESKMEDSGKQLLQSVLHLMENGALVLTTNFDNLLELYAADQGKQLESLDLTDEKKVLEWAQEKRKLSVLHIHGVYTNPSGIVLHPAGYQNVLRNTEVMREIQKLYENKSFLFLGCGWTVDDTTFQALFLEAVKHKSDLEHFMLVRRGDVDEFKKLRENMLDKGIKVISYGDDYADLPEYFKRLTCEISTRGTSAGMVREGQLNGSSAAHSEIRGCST

Row | Target | log2 fold change (saracatinib) | log2 fold change (sotrastaurin) | log2 fold change (alvocidib) | log2 fold change (Tubastatin A) | log2 fold change [1] | log2 fold change (rucaparib) | log2 fold change [2] | log2 fold change (encorafenib) | log2 fold change [3] | log2 fold change (filanesib) | log2 fold change (zotarolimus) | log2 fold change (idasanutlin) | log2 fold change [4] | log2 fold change (lapatinib) | log2 fold change (pictilisib) | log2 fold change (defactinib) | log2 fold change [5] | log2 fold change (alisertib) | log2 fold change (gefitinib) | log2 fold change [6]
1 | CWF19L2 (UniProt Q2TBE0) | -0.089 | -0.15 | 0.081 | -0.079 | -0.034 | 0.102 | -0.014 | -0.002 | 0.003 | 0.225 | -0.025 | 0.124 | 0.062 | -0.08 | -0.309 | – | – | – | – | –
2 | DOCK8 (UniProt Q8NF50) | -0.241 | -0.398 | 0.149 | 0.166 | -0.163 | 0.044 | -0.06 | -0.079 | 0.475 | 0.464 | 0.083 | 0.217 | – | – | -0.337 | 0.242 | -0.154 | -0.029 | 0.006 | -0.428
3 | FAM193B (UniProt Q96PV7) | -0.289 | 0.06 | -0.32 | -0.007 | – | 0.19 | 0.096 | 0.162 | -0.179 | 0.379 | -0.077 | 0.311 | 0.112 | -0.066 | – | 0.231 | 0.044 | – | – | –
4 | DENND1A isoform 6 (UniProt Q8TEH3) | – | – | – | -0.018 | – | – | – | – | 0.154 | – | – | – | -0.18 | 0.06 | – | -0.081 | -0.024 | – | – | –
5 | DBNL (UniProt Q9UJU6) | – | – | -0.142 | – | – | – | – | – | – | – | -0.324 | – | – | – | – | – | – | – | – | –
6 | ENTR1 (UniProt Q96C92) | -0.131 | – | – | – | -0.03 | – | -0.039 | – | – | – | – | – | -0.065 | 0.075 | – | 0.022 | -0.486 (active) | – | – | –
7 | EIF3J isoform 2 (UniProt O75822) | 0.035 | 0.075 | – | -0.082 | -0.021 | – | -0.04 | – | -0.099 | 0.013 | – | 0.107 | 0.051 | -0.116 | – | -0.085 | -0.008 | -0.074 | 0.047 | 0.02
8 | DDX11 (UniProt Q96FC9) | -0.016 | -0.248 | – | -0.034 | -0.035 | – | -0.005 | – | -0.069 | 0.144 | – | -0.05 | 0.047 | -0.045 | – | -0.052 | 0.118 | 0.088 | -0.009 | 0.437 (active)
9 | DOP1A (UniProt Q5JWR5) | – | – | – | – | -0.052 | – | – | – | – | – | – | – | – | – | – | 0.164 | -0.083 | -0.013 | – | 0.02
10 | EIF2AK3 (UniProt Q9NZJ5) | -0.019 | – | 0.045 | 0.039 | 0.183 | -0.125 | 0.082 | -0.216 | 0.135 | – | -0.06 | -0.039 | 0.201 | 0.146 | -0.233 | – | – | -0.141 | -0.161 | 0.078
11 | FADS1 (UniProt F5GYH4) | – | – | – | 0.123 | – | – | – | – | -0.373 | – | – | – | – | – | – | 0.06 | 0.123 | – | – | –
12 | ELOVL7 (UniProt A1L3X0) | -0.018 | – | -0.101 | -0.002 | -0.112 | – | -0.093 | – | – | – | 0.012 | -0.118 | – | – | – | – | – | – | – | –
13 | EIF4G1 (UniProt Q04637) | -0.112 | – | 0.047 | 0.006 | – | – | -0.017 | – | – | – | -0.118 | 0.071 | – | – | -0.307 | -0.08 | 0.014 | – | – | –
14 | DDB1 isoform 2 (UniProt Q16531) | – | 0.053 | – | – | – | -0.067 | – | -0.041 | – | 0.077 | – | – | – | – | 0.094 | – | – | – | – | –
15 | EGR1 (UniProt P18146) | – | -0.481 | -0.604 | 0.129 | -0.147 | – | – | – | – | 0.463 | 0.125 | 0.164 | -0.24 | 0.067 | -0.362 | -0.841 (active) | 0.041 | -0.54 | -0.183 | 0.079
16 | FAM207A (UniProt Q9NSI2) | 0.005 | -0.115 | – | 0.106 | 0.028 | 0.064 | 0.007 | 0.149 | -0.034 | 0.238 | – | 0.009 | 0.108 | 0.041 | -0.097 | 0 | 0.031 | 0.238 | -0.124 | -0.146
17 | DNAJB1 (UniProt M0R128) | – | – | 0.082 | -0.058 | – | – | – | – | – | – | -0.062 | – | – | – | – | -0.073 | 0.18 | – | – | –
18 | CTNNBL1 (UniProt Q8WYA6) | – | – | – | – | – | 0.137 | – | 0.121 | – | – | – | – | -0.008 | -0.581 | – | -0.513 | -0.19 | – | – | –
19 | DLK1 (UniProt P80370) | 0.021 | – | 0.03 | – | – | -0.023 | -0.09 | -0.032 | -0.021 | – | -0.095 | – | – | – | – | -0.08 | 0.159 | – | – | –
20 | DYNC1I2 isoform 2 (UniProt Q13409) | – | 0.062 | 0 | -0.028 | -0.021 | -0.034 | – | -0.108 | 0.093 | 0.203 | -0.085 | 0.201 | 0.06 | -0.002 | – | – | – | 0.066 | – | 0.051
21 | FAM118B (UniProt Q9BPY3) | – | -0.02 | -0.142 | 0.019 | 0.088 | 0.041 | – | 0.029 | 0.028 | -0.196 | 0.011 | -0.034 | 0.017 | 0.018 | 0.099 | -0.113 | -0.037 | -0.049 | 0.031 | 0.129
